According to PubChem BioAssay AID2550 (Johns Hopkins Ion Channel Center, 2010):
Out of some 310,000 compounds screened, about 380 (0.12%) were called active.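 How the source made its calls: active means B-score of the integrated fluorescence ratio above library mean plus 3 SD, and starting fluorescence ratio within library mean plus 5 SD; inactive means the rest.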 The entries come from a sample that favours actives as a whole.

Each compound was assayed against Short transient receptor potential channel 6 (Mus musculus) (UniProt Q61143) (assay: small molecules opening TRPC6 cation channel – cell-based, HEK293, membrane potential dye, primary screen (AID 2550;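 further: higher score means more depolarization so channel activation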)). Conditions: HEK293-TRPC6 membrane potential dye fluorescence, at 10 µM; hits give high values.
Chain of Short transient receptor potential channel 6 (Mus musculus) (Q61143 whole entry, looked up): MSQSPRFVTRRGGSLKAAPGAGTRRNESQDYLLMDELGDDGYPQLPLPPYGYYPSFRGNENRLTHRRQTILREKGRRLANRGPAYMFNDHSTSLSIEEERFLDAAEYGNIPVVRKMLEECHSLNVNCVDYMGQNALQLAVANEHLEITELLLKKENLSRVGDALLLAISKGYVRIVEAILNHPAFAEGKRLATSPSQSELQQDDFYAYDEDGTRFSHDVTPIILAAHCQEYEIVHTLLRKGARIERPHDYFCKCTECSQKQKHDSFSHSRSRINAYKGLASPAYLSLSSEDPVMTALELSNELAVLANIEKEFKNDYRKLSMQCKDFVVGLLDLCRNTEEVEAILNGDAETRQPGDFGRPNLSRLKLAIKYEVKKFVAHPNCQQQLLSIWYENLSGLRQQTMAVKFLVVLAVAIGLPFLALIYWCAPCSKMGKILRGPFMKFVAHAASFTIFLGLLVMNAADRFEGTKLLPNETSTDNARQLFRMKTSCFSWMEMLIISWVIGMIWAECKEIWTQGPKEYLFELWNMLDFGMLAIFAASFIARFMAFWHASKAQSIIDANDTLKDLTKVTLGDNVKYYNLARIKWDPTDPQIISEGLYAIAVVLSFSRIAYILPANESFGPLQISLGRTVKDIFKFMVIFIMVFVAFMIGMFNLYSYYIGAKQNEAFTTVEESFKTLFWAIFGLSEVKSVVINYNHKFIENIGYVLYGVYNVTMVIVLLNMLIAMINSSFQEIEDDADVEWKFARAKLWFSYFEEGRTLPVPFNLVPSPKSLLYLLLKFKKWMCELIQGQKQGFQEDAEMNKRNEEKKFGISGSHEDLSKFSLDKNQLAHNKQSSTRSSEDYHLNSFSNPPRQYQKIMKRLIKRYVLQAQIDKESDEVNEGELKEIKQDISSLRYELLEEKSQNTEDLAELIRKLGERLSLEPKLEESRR
`Cc1nn(-c2ccccc2)c2sc(C(=O)N(Cc3ccco3)C(C)C(=O)NC(C)(C)C)cc12` (centres undefined) was tested, and the B-score was “inactive”. With `CCCCn1c(N)c(N(CCOC)C(=O)c2cccc(OCc3ccccc3)c2)c(=O)[nH]c1=O` the B-score was “inactive”. With `CC(NC(=O)CNC(=O)Cc1cccc2ccccc12)c1ccc(S(N)(=O)=O)cc1` (centres undefined) the B-score was “inactive”. With `O=C(CN1C2=NCCN2c2ccccc21)c1cccs1` the B-score was “inactive”. For `[O-][n+]1onc2c1CCc1[nH]c(-c3ccccc3)nc1-2`, the B-score was “inactive”. With `COc1ccc(NC(=S)N2CCC(NC(=O)c3cccc(F)c3)CC2)cc1` the B-score was “inactive”. For `O=[N+]([O-])c1cc(Cl)cc(/C=N/NC(=S)Nc2cc(S(=O)(=O)N3CCOCC3)ccc2Cl)c1O`, the B-score was “inactive”. With `Cn1c(-c2ccc(C(=O)c3ccccc3)s2)nc2ccccc21` the B-score was “inactive”. `CCOCCN(C=O)c1cccc(OC)c1` was tested, and the B-score was “inactive”. For `O=C(CN1C(=O)NC2(CCCCC2)C1=O)NCCc1c[nH]c2ccccc12`, the B-score was “inactive”. With `CCc1ccc(/C=N/NC(=O)c2nnn(-c3nonc3N)c2CN2CCc3ccccc32)cc1` the B-score was “inactive”. With `COc1ccc2oc(C(=O)NCC(Cc3ccccc3)N(C)C)c(C)c2c1` (centres undefined) the B-score was “inactive”. `CCOc1cc(-c2conc2N)cc(OCC)c1OCC` was tested, and the B-score was “inactive”. With `Cc1cc(Cl)ccc1C(=O)C1CCCN(C(=O)CCN2CCCO2)C1` (centres undefined) the B-score was “inactive”. In the case of `COC(=O)c1ccc(NC(=O)CSc2nnc(-c3ccncc3)n2C)cc1`, the B-score is reported as 12.9 (active). In the case of `O=C1CSC2=NCN(c3ccccc3)CN12`, the B-score is reported as “inactive”. With `COc1ccc(S(=O)(=O)NCC(=O)NC2CC2)cc1OC` the B-score was “inactive”. For `O=C(COc1ccc2ccc(=O)oc2c1)NCC(O)c1ccccc1` (centres undefined), the B-score was “inactive”. For `CN1CCN(c2cc3c(cc2F)c(=O)c(C(=O)O)cn3CCF)CC1`, the B-score was “inactive”. In the case of `O=C(COc1ccccc1)Nc1nonc1NC(=O)COc1ccccc1`, the B-score is reported as “inactive”. For `Cc1nn(C)c(C)c1S(=O)(=O)N1CCC(CO)(Cc2ccc(Cl)cc2)CC1`, the B-score was “inactive”. With `CCOC(=O)/C=c1\s/c(=C\c2ccc(C#N)cc2)c(=O)n1CC(=O)Nc1cccc(C)c1C` the B-score was “inactive”. With `COc1cccc(OC)c1C(=O)Nc1c(C(=O)N2CCN(c3ccccn3)CC2)oc2ccccc12` the B-score was “inactive”. `O=c1c2ccccc2cnn1Cc1n[nH]c(=S)n1-c1ccccc1F` was tested, and the B-score was “inactive”. In the case of `Cc1ccc(NC(=O)C2CCN(S(=O)(=O)c3ccc4c(c3)NC(=O)CO4)CC2)cc1C`, the B-score is reported as “inactive”. With `Cc1ccc(-c2ccc(/C=N/NC(=O)CN3CCOCC3)o2)cc1[N+](=O)[O-]` the B-score was “inactive”. `CC(=O)c1c(N2CCN(c3ccc(F)cc3)CC2)nc(=S)n(-c2ccccc2)c1C` was tested, and the B-score was “inactive”. In the case of `O=S(=O)(c1cccc2nonc12)N1CCN(c2cccc(Cl)c2)CC1`, the B-score is reported as “inactive”. With `CCOc1ccc(NC(=O)C2CCN(C(=O)N3CCOc4ccccc43)CC2)cc1` the B-score was “inactive”. `CCOC(=O)CC1C(=O)NCCN1c1nc2c(C)cccn2c(=O)c1/C=C1\SC(=S)N(C(C)CC)C1=O` (centres undefined) was tested, and the B-score was 26.7 (active). `COc1ccc(S(=O)(=O)n2nc(C)c(S(=O)(=O)N3CCOCC3)c2C)cc1` was tested, and the B-score was “inactive”. With `CCn1cc(C(=O)NCCO)c(=O)c2cc(F)c(N3CCN(C)CC3)cc21` the B-score was “inactive”. With `CC(=O)N(Cc1cccs1)C1CCOC(C)(C)C1` (centres undefined) the B-score was “inactive”. `CCn1cc(/C=C2/SC(=S)NC2=O)c(C)n1` was tested, and the B-score was “inactive”. `COc1ccc(C(C)C)cc1S(=O)(=O)Nc1ncn[nH]1` was tested, and the B-score was “inactive”. `COc1ccc(CN2CCC(c3nc4ccc(Cl)cc4[nH]3)CC2)cc1` was tested, and the B-score was “inactive”. In the case of `COC(=O)c1ccc(NC(=O)CSc2nnc(C3CC3)n2C)cc1`, the B-score is reported as “inactive”. For `N#C/C(=C/c1ccc(N2CCCCC2)o1)C(=O)NCCc1c[nH]c2ccccc12`, the B-score was 33.2 (active). For `O=[N+]([O-])c1ccccc1N/N=C1\CCc2ccccc21`, the B-score was “inactive”.
